Screening results (PubChem)
Pf growth 96h: P. falciparum growth inhibition at 96 hour, primary screen for plastid delayed-death inhibitors; P. falciparum luciferase reporter growth, 96 h; Potency, µM (titrated, usually from 28.7 µM), for inactives: top-dose activity change, negative = inhibition, hits mostly inhibitors; actives 6.9% (n = 320,000); further: potency means the concentration at half of the fitted maximal effect
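P. falciparum expressing integrated firefly luciferase grown in erythrocytes (2% hematocrit, 0.05% parasitemia final) with compounds for 96 hours at 37 C, 5% CO2. Growth inhibition read as loss of luminescence after adding luciferase detection reagent.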
Pf growth 48h: inhibits P. falciparum growth in the first generation, 48 h; Potency, µM (series often up to 28.7 µM), for the others: top-dose activity change, negative = inhibition, usual class: inhibitors; actives 5.9% (n = 310,000); P. falciparum luciferase growth in erythrocytes, 48 h; further: potency means the concentration at half of the fitted maximal effect
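Here the parasites carry a stable luciferase gene and grow inside erythrocytes in Albumax-based RPMI medium with compound for one erythrocytic cycle. Activity is scored as loss of luminescent signal.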
HCMV inh: human cytomegalovirus inhibition; HFF cells, HCMV-luciferase reporter, 72 h; active compounds read low; activity change, negative = inhibition, % at 57.5 µM; actives 4.5% (n = 410,000); AID 1259415; in the data active means activity change below about -60%; inconclusive means no clear call, values can overlap the other calls; inactive means above about -39%
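Steps: HFFs plated, 16 h 37C; compounds added; HCMV-luciferase added to MOI 1 PFU/cell; 72 h 37C; OneGlo reagent, 5 min room temperature; luminescence read, normalized to controls.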
Sm TGR inh: inhibitors of Schistosoma mansoni thioredoxin glutathione reductase | Q962Y6 | purified TGR, DTNB reduction, TNB absorbance 405 nm | Potency, µM (series often up to 114 µM), without a hit: at the highest dose activity change, negative = inhibition, hits mostly inhibitors | actives 3% (n = 360,000); further: potency means the concentration at half of the fitted maximal effect; nearly all actives have a fitted effect of over 60% in size
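Kinetic colorimetric format: TGR-catalysed, NADPH-driven DTNB reduction monitored via TNB absorbance. Enzyme dispensed at 20 nM; compound exposure 15 min at room temperature before reaction start.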
FBPA Giardia inh: inhibitors of Giardia lamblia fructose-1,6-bisphosphate aldolase; A8B2U2; purified Giardia FBPA; Potency, µM (highest dose often 59.6 µM), for the others: at the highest dose activity, negative = inhibition, hits mostly inhibitors; actives 0.71% (n = 290,000); further: potency means the concentration at half of the fitted maximal effect; nearly all actives have a fitted effect of over 55% in size
Target sequence (A8B2U2 whole entry, looked up): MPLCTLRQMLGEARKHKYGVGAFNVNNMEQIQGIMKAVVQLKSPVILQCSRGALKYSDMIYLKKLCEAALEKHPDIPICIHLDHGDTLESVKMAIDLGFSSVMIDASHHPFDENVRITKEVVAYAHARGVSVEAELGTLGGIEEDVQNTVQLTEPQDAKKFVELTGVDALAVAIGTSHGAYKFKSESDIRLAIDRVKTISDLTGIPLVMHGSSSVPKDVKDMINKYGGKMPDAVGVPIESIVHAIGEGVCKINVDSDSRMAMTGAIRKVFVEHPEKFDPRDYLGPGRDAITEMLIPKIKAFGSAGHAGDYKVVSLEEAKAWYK
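40 nM FBPA preincubated 10 min at RT with compound (up to 57.5 uM final), then substrate plus GAPDH/TPI/NAD/arsenate coupling and diaphorase/resazurin added. Fluorescence read after 20 min at RT, 525/598 nm.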
* hit, by the source's call; u = inconclusive; x = no result shown; [ ] = another dose, or the depositor's remark. An excerpt weighted towards active compounds, which were near 14% of everything screened. Unless noted, the call rests on the fitted dose curve; in most records, active means well fitted curve in the direction sought with a large enough effect; inconclusive means small, poorly fitted or top-dose-only effect, or another doubt; inactive means no such curve, though single readings can be large; an effect the other way counts as inactive or inconclusive. On the % scale 0 is the no-effect control and ±100 the full control effect.

SMILES | Pf growth 96h | Pf growth 48h | HCMV inh | Sm TGR inh | FBPA Giardia inh
CCNC(=O)c1ccc2nc(Cc3ccccc3)oc2c1 | x | x | 60.5 | 1.1% | x
Cc1ccc(CN2CCN(C(=O)C3CCCO3)CC2)cc1 (centres undefined) | x | 7.1% | 3.7 | -13.6% | 0.2%
C[n+]1ccccc1COc1ccc(C(C)(C)C)cc1 | 0.37µM* | u | u | 3.9% | -5.9%
COC(=O)N/N=C(\C)c1ccccc1OC(F)F | 31.1% | 10.6% | 37.3 | -20.1% | 1.5%
CCN(C(=O)CSc1nnc(Nc2cccc(C)c2C)s1)C1CCS(=O)(=O)C1 (centres undefined) | -102.4% | 8.28µM* | -7.4 | 0.8% | 1.8%
CC(OC(=O)CCNS(=O)(=O)c1ccc(Cl)cc1)C(=O)N(C)Cc1ccccc1 (centres undefined) | x | x | 20.2 | x | x
COc1ccc2c(c1)c1nnc(SCC(=O)NC3CC3)nc1n2C | -8.1% | -18.4% | 18.0 | -2.7% | 10.1%
O=C(Nc1nnc(C2CC2)o1)c1ccc(S(=O)(=O)N2CCCCC2)cc1 | 16.5µM* | u | -61.0* | 5.3% | x
Cc1cc(C)cc(-n2c(SCC(=O)NC3CCCCC3)nc3c([nH]c4ccccc43)c2=O)c1 | x | x | 38.3 | -9.4% | x
CCn1c(N2CCN(CC(=O)c3c(C)n(C)c4ccccc34)CC2)nc2c1c(=O)[nH]c(=O)n2C | 1.31µM* | x | -8.0 | -2.6% | 1.9%
ClCc1nnc(-c2ccccc2)o1 | 15.8% | 2.94µM* | -37.6 | 50.1µM* | -7.4%
NC(=O)c1c(Br)n(C2OC(CO)C(O)C2O)c2ncnc(N)c12 (centres undefined) | x | x | -83.0* | x | x
CCCn1c(=N)n(CC(=O)C(C)(C)C)c2ccccc21 | u | u | -25.5 | -7.2% | 2.7%
O=c1c(-c2cccs2)nc2cncnc2n1-c1ccccc1 | x | x | x | x | 12.3%
O=C(CCc1ccc(Oc2cc([N+](=O)[O-])cc([N+](=O)[O-])c2)cc1)N1CCCCCC1 | u | 7.38µM* | 13.1 | 2.1% | -5.9%
O=C(CCl)Nc1nc(-c2ccco2)c(-c2ccco2)s1 | 0.0% | -11.8% | -68.6* | 0.398µM* | -27.0%
Cc1cccc2c1N(CCCOc1ccccc1)C(=O)C2=O | -22.4% | -5.1% | 11.7 | -34.6% | -15.2%
Oc1c(Cl)cc(Cl)c2c1NCCC2 | 30.7% | u | 10.5 | 1µM* | u
CCc1cc(Cn2nc(-c3ccccc3)cc2C(=O)NCc2ccc(C)cc2)on1 | 48.4% | 22.7% | -21.4 | 4.8% | x
Nc1nc(SCc2ccc(F)cc2)ns1 | 3.2% | -3.7% | -74.3* | 5.0% | -5.2%
O=C(O)c1ccsc1Cc1cccs1 | x | x | -30.3 | x | x
Cc1ccc(S(=O)(=O)Nc2ccccc2F)cc1C(=O)OC(C)C(=O)N1CCOCC1 (centres undefined) | 9.2% | 21.0% | -12.5 | 0.8% | x
c1cncc(CNc2nc(N3CCOCC3)nc(N3CCOCC3)n2)c1 | u | x | -9.4 | -1.1% | 7.8%
COc1ccc(CN2CCNC(=O)C2CC(=O)NCCc2cnccn2)cc1C (centres undefined) | 14.7µM* | 0.0% | -0.2 | -34.9% | -15.8%
CC1CCCCN1S(=O)(=O)c1ccc(C(=O)Nc2nnc(-c3ccco3)o2)cc1 (centres undefined) | 4.65µM* | u | -70.2* | 1.1% | u
SMILES | Pf growth 96h | Pf growth 48h | HCMV inh | Sm TGR inh | FBPA Giardia inh
O=C(NC1CCCN(CCc2ccccc2)C1)C1CCCC1 (centres undefined) | u | -1.2% | 57.5 | -1.4% | 3.3%
CC(C)CCC(=O)OC1CCC2C3CCC4=CC(=O)CC[C@]4(C)C3CC[C@]12C (some centres undefined) | 12µM* | 13.5µM* | x | x | x
COc1ccccc1CN(Cc1nc2ccccc2c(=O)[nH]1)S(=O)(=O)c1ccc(C)cc1 | x | 5.86µM* | -98.6* | -15.4% | -18.5%
CC(=O)c1cccc(OCc2cc(C(=O)N3CC4C[C@@H]5CC3C[C@H](C4)C5)no2)c1 | 16.2% | u | -10.2 | 31.6µM* | x
CCN(CC)C(=O)C1CCCN(C(=O)c2cc(COc3cccc(OC)c3)on2)C1 (centres undefined) | 9.28µM* | 20.2% | 26.5 | 2.5% | x
O=C1CC(c2ccco2)=Nc2ccccc2N1 | -0.1%[5.75 µM] | 20.0% | -15.9 | 44.7µM* | -5.9%
CCc1ccc(Nc2nnc(SCC(=O)NC(=O)c3cccn3C)s2)cc1 | 15.9% | 11.4% | 50.2 | x | -2.1%
CCOCCOC(=O)c1[nH]c2c(c1C)C(=O)CC(c1ccc(OC)c(OC)c1)C2 (centres undefined) | 1.47µM* | u | u | 14.4% | 4.3%
O=C1c2ccccc2[C@@H]2C[C@@H](O)[C@H](Nc3cccc4ccccc34)CCN12 | x | x | -28.8 | x | x
CCNC(=O)CC1C(=O)N(c2cccc(OC)c2)C(=O)N1Cc1ccc(OC)c(OC)c1 (centres undefined) | x | x | -0.4 | -7.9% | x
O=C1CC(c2ccccc2)=Nc2ccccc2N1 | 41.8% | x | -10.6 | -7.9% | 1.9%
COc1ccccc1N1CCN(S(=O)(=O)CCNC(=O)CC2CCCCC2)CC1 | 4.1% | -2.4% | -34.4 | 6.3% | x
O=C(c1cc(COc2ccc3ncccc3c2)on1)N1CCC(O)CC1 | 203.1% | 5.2% | -82.4* | 11.0% | -3.5%
O=C(Nc1ccc(Cl)cc1)c1csc(C(O)c2cccc(OC(F)(F)F)c2)n1 (centres undefined) | x | x | -36.4 | x | x
CCOP(=O)(OCC)c1nc(-c2cccc3ccccc23)oc1NCCc1ccc(OC)cc1 | u | 14.7µM* | -13.9 | -7.9% | -4.5%
CC(C)(C)S(=O)(=O)N1C[C@@H]2C(=C(CCO)C[C@@H]3C(=O)N(c4ccccc4)C(=O)[C@@H]32)[C@H]1CCO | x | x | 9.0 | x | x
Cc1cccc(NC(=S)NC(=O)/C=C/c2ccco2)c1 | 13.7% | 11.5% | 25.3 | x | -15.4%
CN1CCc2c(sc(NC(=O)c3ccco3)c2C(N)=O)C1 | u | u | 16.1 | 0.0% | -14.4%
O=C(CCCSc1ccccc1)Nc1nc(-c2ccco2)c(-c2ccco2)s1 | 0.0% | 36.5% | 25.5 | u | -9.3%
Cc1ccc2cc(CN(Cc3nnnn3C3CCCCC3)CC3CCCO3)c(=O)[nH]c2c1 (centres undefined) | -9.9% | u | u | 0.0% | 0.8%
CC(=O)Oc1ccc(C(=O)Nc2cccc(C(=O)c3ccc(C)c(C)c3)c2)cc1 | 76.7% | 11.7µM* | -7.4 | 11.4% | -10.1%
CS(=O)(=O)c1nc2c(cc1C#N)CCCC2 | -27.2% | 22.6% | -25.0 | x | 7.2%
CCN(CC(=O)Nc1ccc(NC(C)=O)cc1)C(=O)c1cc(-c2ccccc2Cl)nc2ccccc12 | x | x | 0.0 | x | x
COc1ccc(CN2CCNC(=O)C2CC(=O)NCCC2=CCCCC2)cc1OC (centres undefined) | 10.4µM* | -5.7% | -29.4 | 0.0% | -17.0%
